This is a sample that favours compounds with a hit; in the whole collection about 4.6% have one here.
FXN GAA850 act = frataxin GAA850 promoter activation. HEK293 lucGAA850 FXN promoter luciferase reporter, 24 h; percent of 10 µM SAHA response. activation, % at 6 µM. 360,000 compounds, 0.56% hits. AID 540364;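 active = activation above the average of all compounds screened plus 3 SD, cutoff fixed separately per campaign, cut at about 7.5% in these data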;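 also: 0% = DMSO wells and 100% = 10 µM SAHA wells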
HSF1 activator = increases HSF-1 driven luciferase reporter signal; NIH3T3-HGL HSF-1 luciferase reporter, MG132, 8 h; 100% = twice DMSO control signal; activation, % at 9 µM; 300,000 compounds, 1.7% hits;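 active = mean replicate activation of at least 50% with a set share of replicates each reaching 50%; inconclusive = only one of those two conditions met; inactive = mean below 50% and too few replicates reaching it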;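 also: 0% = median of the neutral control wells and 100% = twice that signal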
HSF1 inh = HSF1 inhibition | AID 2098 | activity change, negative = inhibition, % at 7.5 µM (by protocol) | 300,000 compounds, 0.77% hits | NIH3T3-HGL HSE-luciferase, MG132-induced, luminescence 8 h; hits give low values;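 active = more than half of replicate wells show activity change below -50%, luminescence cut by over half; inconclusive = some wells, but at most half, below -50%; inactive = no replicate well below -50%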;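 also: luciferase reports HSF-1 transcriptional activity via heat shock element; 0% = median of DMSO wells and -100% = zero luminescence signal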
AHR act = human AHR activation; AHR-responsive luciferase reporter cells, luminescence; activation, % at 5 µM; 320,000 compounds, 2.5% hits; AID 2796; in the data active = activation above about 47%;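 also: 0% = vehicle wells and 100% = reference agonist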
Target sequence (P35869 whole entry, looked up): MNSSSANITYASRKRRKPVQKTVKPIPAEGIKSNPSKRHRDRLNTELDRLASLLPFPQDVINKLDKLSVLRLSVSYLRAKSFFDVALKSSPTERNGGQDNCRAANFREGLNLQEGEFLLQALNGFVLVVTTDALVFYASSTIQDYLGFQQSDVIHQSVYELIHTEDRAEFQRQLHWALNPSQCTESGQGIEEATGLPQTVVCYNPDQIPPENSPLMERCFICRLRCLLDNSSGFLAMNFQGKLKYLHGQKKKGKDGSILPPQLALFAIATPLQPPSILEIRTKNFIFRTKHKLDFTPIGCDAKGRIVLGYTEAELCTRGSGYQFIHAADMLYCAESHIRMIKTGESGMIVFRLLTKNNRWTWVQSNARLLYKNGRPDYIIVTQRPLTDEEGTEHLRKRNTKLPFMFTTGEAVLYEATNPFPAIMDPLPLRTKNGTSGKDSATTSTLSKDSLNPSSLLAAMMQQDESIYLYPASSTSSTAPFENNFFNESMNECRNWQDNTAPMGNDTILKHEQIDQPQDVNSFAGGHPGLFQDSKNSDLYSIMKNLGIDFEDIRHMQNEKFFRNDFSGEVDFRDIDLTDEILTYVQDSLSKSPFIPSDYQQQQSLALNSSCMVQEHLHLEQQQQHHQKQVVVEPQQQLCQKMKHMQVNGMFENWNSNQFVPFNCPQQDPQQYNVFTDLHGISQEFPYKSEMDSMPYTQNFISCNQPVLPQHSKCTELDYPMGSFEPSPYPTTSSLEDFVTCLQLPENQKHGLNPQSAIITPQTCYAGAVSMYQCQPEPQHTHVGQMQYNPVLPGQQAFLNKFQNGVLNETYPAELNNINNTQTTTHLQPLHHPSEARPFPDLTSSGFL
An asterisk follows results filed as active; ? = inconclusive; . = no result given.

SMILES	FXN GAA850 act	HSF1 activator	HSF1 inh	AHR act
CCOC(=O)C1(CCOc2ccccc2)CCN(Cc2cc(OC)c3c(c2)OCO3)CC1	-3.6	56.8*	26.5	0.1
O=C1Nc2ccccc2C12Nc1ccccc1-c1nc3ccccc3n12 (centres undefined)	-2.6	2.3	14.7	4.7
N#C/C(=C\c1ccccc1[N+](=O)[O-])c1nc(C2CC2)cs1	3.6	51.0*	33.9	105.6*
CCCCOC(=O)Cn1c(=N)n(CCN2CCOCC2)c2ccccc21	1.2	15.3	4.0	0.1
O=C(O)c1ccc(COc2ccccc2/C=C2\NC(=O)N(Cc3ccccc3F)C2=O)cc1	3.5	-1.6	-7.0	-1.0
Oc1[nH]c2ccccc2c1N=Nc1ccc(C(F)(F)F)cn1	0.8	21.3	16.5	55.3*
CN(CCc1ccccc1)C(=O)c1ccc(NC(=O)Cc2ccc(NC(=O)C3CCN(C(=O)CCc4ccccc4)CC3)cc2)cc1	0.1	.	.	.
O=C(c1ccccc1)c1ccc2nc[nH]c2c1	0.2	-3.0	1.2	14.1
COc1cccc(C2CC(c3ccccc3)n3ncnc3N2)c1 (centres undefined)	-1.4	-81.5	-77.3*	0.6
COc1ccc(CNc2nc3ccccc3s2)cc1OC	1.3	29.3	19.9	41.8
CNC(=S)N/N=C(\C)c1ccc2c(c1)OCO2	-0.4	6.3	5.4	72.1*
CCCn1c(N)c(C(=O)CSc2nc3ccccc3n2CCC#N)c(=O)n(C)c1=O	0.7	-7.4	-6.8	53.3*
CCCC(=O)Nc1ccc(-c2csc(N/N=C\c3ccncc3)n2)cc1	-4.1	-5.8	-0.8	1.7
Cc1ccc2nc(-c3ccc(SCC(=O)Nc4nc(C)cs4)nc3)[nH]c2c1	0.7	?	45.8	66.7*
N#C/C(=C(/O)COC(=O)CCc1ccc(S(=O)(=O)N2CCOCC2)cc1)c1nc2ccccc2[nH]1	2.7	9.8	-10.2	16.1
CC(C)(C)C(=O)/C(=C/c1ccc(Cl)cc1)n1cncn1	-8.2	150.3*	122.5	.
Cc1c(/C(O)=C2/C(=O)C(=O)N(Cc3cccnc3)C2c2ccccn2)cnn1-c1ccccc1 (centres undefined)	-13.2	-80.0	-76.2*	-0.5
CC1CCN(C(=O)c2cc(Cl)nc3ccccc23)CC1	3.7	3.8	-2.7	8.5
COC(=O)c1sccc1NC(=O)Nc1ccccc1OC	2.6	1.6	-1.4	34.7
O=C(NCc1ccc2c(c1)OCO2)C1(S(=O)(=O)c2ccccc2)CC1	-0.1	3.7	-2.0	69.7*
COCCN1Cc2cccc(C(=O)NCc3ccccc3OC)c2C1=O	0.8	1.9	8.7	38.2
COc1ccccc1/C=C/C=N/NC(=O)CCn1nnc2ccccc21	-1.7	5.3	-0.4	66.4*
COc1ccc(-c2cc(C(=O)Nc3ccc(C(N)=O)cc3)c3ccccc3n2)cc1OC	6.8	17.9	12.2	52.1*
c1ccc(-n2nnnc2Oc2ccc(-c3nnco3)cc2)cc1	-0.6	-75.3	-69.9*	-0.1
COc1cc(CNn2cn[nH]c2=S)cc(Cl)c1OCc1ccc(F)cc1	2.4	0.2	0.1	87.3*
SMILES	FXN GAA850 act	HSF1 activator	HSF1 inh	AHR act
O=C(NC(=S)NC1C2CC3CC(C2)CC1C3)C12CC3CC(CC(C3)C1)C2 (centres undefined)	1.0	-2.9	-1.2	0.7
CC(=O)Nc1ccc(N/C=C(\C=O)c2nc3ccccc3o2)cc1	1.9	10.8	2.1	13.7
CCc1ccc(NC(=O)CSc2ccc(-c3cccnc3)nn2)cc1	1.3	-81.2	-75.9*	19.6
COC(=O)CSc1nc2ccc(C)cc2cc1C#N	3.7	79.5*	29.0	-0.4
O=C(O)c1cccc(COc2ccccc2Cl)c1	-3.3	-88.4	-86.2*	-13.2
COc1ccc(C2C(C#N)=C(N)OC3=C2C(=O)CC(C)C3)c(OC)c1OC (centres undefined)	-0.3	25.0	-3.9	-2.1
O=C(NC(=O)c1cccc(F)c1)OC[C@@H]1CCCN2CCCC[C@H]12	-0.2	-83.6	-77.7*	-1.6
COc1ccc2c3c([nH]c2c1)C(C)N(CCC(=O)NN)CC3 (centres undefined)	-0.1	16.1	1.4	.
Cc1cc(-n2c(=S)sc3c(=O)n(-c4ccc(F)cc4)c(SCC(=O)O)nc32)ccc1Cl	-0.9	-13.4	-2.2	1.4
O=S(=O)(Nc1ccc2c(c1)nc1n2CCN(Cc2ccccc2)C1)c1ccccc1	0.6	3.8	-1.8	2.1
CCn1c(COc2ccccc2)nnc1SCC(=O)c1cccc([N+](=O)[O-])c1	3.0	13.5	4.6	-1.2
CS(=O)(=O)N1N=C(c2ccc(Br)cc2)CC1c1ccc2c(c1)OCO2 (centres undefined)	11.7*	76.8*	41.9	19.2
COc1cccc(-c2nc(-c3ccncc3)no2)c1	4.5	41.2	13.3	7.7
C/C(=N\NC(=S)Nc1ccc(C(C)C)cc1)c1ccc2c(c1)OCO2	3.5	33.5	-6.6	33.6
Cn1c(N)c(C(=O)c2ccc(Oc3ccccc3)cc2)c(=O)n(C)c1=O	-0.2	46.3	10.9	0.3
CC(C)CCNC(=O)C1CCCN1C(=O)NC1CCCCC1 (centres undefined)	-2.6	-75.6	-71.6*	1.2
CCN(CC)c1nc(C)nc2c1cnn2CCc1ccccc1	5.7	56.7*	37.2	6.2
O=C(COC(=O)c1ccc(F)cc1F)Nc1ccc2[nH]c(=O)[nH]c2c1	2.5	-0.8	-1.7	3.0
[O-]/[N+](=C\c1ccco1)c1ccc(Cl)cc1	2.5	98.8*	54.5	37.4
CCC(C)(C)NC(=O)C(c1ccncc1)N(C(=O)c1sc(C)nc1C)c1ccc(F)cc1 (centres undefined)	-0.5	-51.3	-37.8	0.1
O=C(CSc1nc2c(sc3ccccc32)c(=O)n1-c1ccccc1)NCc1ccco1	-3.1	16.9	5.4	113.4*
CCc1nnc(NC(=O)CSc2nnc(C3CCCCC3)n2-c2ccccc2)s1	-2.6	-1.4	-6.7	1.3
CC(NC(=O)CN1C(=O)NC(c2ccccc2)(c2ccccc2)C1=O)c1cccs1 (centres undefined)	1.2	.	.	1.0
Cc1ccccc1-c1nc2cc(Cl)ccc2o1	2.4	?	17.6	74.9*
CCOC(=O)c1sc2nc(-c3ccco3)c3c(c2c1N)CC(C)(C)OC3	2.4	13.2	7.0	8.6
SMILES	FXN GAA850 act	HSF1 activator	HSF1 inh	AHR act
COc1ccc2[nH]cc(CCNC(=O)c3ccc4ccccc4n3)c2c1	0.9	3.8	13.7	71.1*
Cc1cc(C)cc(NC(=S)Nc2cccc3cnccc23)c1	-0.3	.	.	.
CCN(c1ccccc1)S(=O)(=O)c1ccc(C(C(=O)OC)C(=O)OC)c([N+](=O)[O-])c1	1.5	-3.7	2.1	-3.5
CC(Cc1cccnc1)NC(=O)c1cc(COc2c(F)cccc2F)on1 (centres undefined)	1.6	-1.2	5.1	47.7*
Cc1ccc(S(=O)(=O)NC(=O)Nc2ccc(Cl)cn2)cc1	1.7	5.7	-4.9	4.3
Cc1sc2nc(C(C)C)nc(SCC(=O)NC3CC3)c2c1C	-2.1	13.2	12.9	15.2
COc1cc2c(cc1NCc1ccc3c(c1)OCO3)oc1ccccc12	1.2	24.2	-4.8	15.7
O=C(O)CCn1[nH]c(=O)ccc1=O	-1.3	58.0*	12.3	1.9
COc1cccc(-c2sc3ccc(OC)cc3c2C#CCC(C)O)c1 (centres undefined)	3.0	.	.	44.0

From PubChem
